KB-3-1 tox – KB-3-1 parental cell cytotoxicity; hit rate 1.4% among 400,000; KB-3-1 viability, CellTiter-Glo ATP luminescence, 72 h; Potency, µM (titrated, usually from 46.1 µM), most hits filed as cytotoxic; also: % is scaled to controls: 0 for no effect and ±100 for the full control effect; nearly all actives have a fitted effect of over 60% in size
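Luminescent ATP read-out (CellTiter-Glo) measures survival of drug-naive KB-3-1 cells after 72 h compound exposure at 37 °C. Titration series was screened from lowest to highest concentration, with DMSO vehicle plates as background controls.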
MCF10A rerep – DNA re-replication induction in MCF 10a cells. MCF 10A DNA re-replication, Hoechst nuclear intensity, 48 h. Potency, µM (highest dose often 46.1 µM), inactives show at the top dose activity, positive = re-replication, hits mostly activators. AID 624296. hit rate 2.9% among 350,000; also: % of control where 0% means no effect; nearly all actives have a fitted effect of over 50% in size
PINK1 modulator – modulators of PINK1 expression. Potency, µM (titrated, usually from 76.6 µM), inactives show top-dose activation (PINK1 increase), most hits filed as activators. hit rate 0.2% among 410,000. PINK1 immunofluorescence, high-content cytometry, 24 h; active = well fitted activation curve with a large enough effect; inconclusive = small, poorly fitted or top-dose-only effect; cell line not stated here; also: % of control where 0% means no effect; nearly all actives have a fitted effect of over 65% in size
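Decision-based qHTS: stable cells, 24 h exposure to five compound concentrations, CCCP as control. Fixed cells stained for PINK1 plus nuclear, mitochondrial and cell markers, cytometer read.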
KB-V1 MDR tox – kills drug-selected multidrug resistant KB-V1 cells; KB-V1 MDR cells viability, CellTiter-Glo, 72 h; Potency, µM (series often up to 46.1 µM), most hits filed as cytotoxic; hit rate 3.4% among 400,000; AID 1347076; also: % is scaled to controls: 0 for no effect and ±100 for the full control effect; nearly all actives have a fitted effect of over 60% in size
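Potencies derive from concentration-effect curves fitted to normalized luminescence (CellTiter-Glo) of KB-V1 cells treated for 72 h at 37 degrees C in phenol-red-free DMEM containing 10% FBS.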
SW480 rerep – induces DNA re-replication in SW480 colon adenocarcinoma cells | SW480 DNA re-replication, Hoechst DNA content imaging, 48 h | Potency, µM (doses to about 46.1 µM), inactives show at the top dose re-replication activation, actives largely listed as activators | hit rate 1.8% among 340,000; also: % of control where 0% means no effect; nearly all actives have a fitted effect of over 55% in size
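Readout is total intensity of Hoechst-stained nuclei, excited at 405 nm and collected at 500-530 nm. Compound treatment lasted 48 hr at 37 C in 5% CO2 before staining.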
* hit, by the source's call; [ ] = another dose, or the depositor's remark. Most compounds without a hit are left out; they make up all but 6.7% or so of the library. Unless noted, calls follow the shape of the dose curve; as a rule, active = well fitted curve in the direction sought with a large enough effect; inconclusive = small, poorly fitted or top-dose-only effect, or another doubt; inactive = no such curve, though single readings can be large; an effect the other way counts as inactive or inconclusive. Potency is read from the fitted curve at half-maximal effect.

How did CSC1=NC2(CCN(C(=O)NC3CCCCC3)CC2)N=C1c1ccc(C)c(C)c1 do in these assays?
KB-3-1 tox: inactive; PINK1 modulator: 0%; KB-V1 MDR tox: inactive

How did CCOc1ccc(NS(=O)(=O)CC23CCC(CC2=O)C3(C)C)cc1 (centres undefined) do in these assays?
KB-3-1 tox: inactive; MCF10A rerep: 13%; PINK1 modulator: 3%[38.3 µM]; KB-V1 MDR tox: 18µM*; SW480 rerep: -10%

Results for CS(=O)(=O)c1ccc(C(=O)OCC(=O)N2CCN(CCC3CCCCC3)CC2)cc1[N+](=O)[O-] ?
KB-3-1 tox: 6.5µM*; PINK1 modulator: -1%; KB-V1 MDR tox: 23µM*

How did O=C(N/N=C/c1ccccn1)c1ccc(Cl)cc1 do in these assays?
KB-3-1 tox: inactive; MCF10A rerep: inconclusive; PINK1 modulator: 3%; KB-V1 MDR tox: inactive; SW480 rerep: 4.1µM*

What do the screens show for `Cc1c(Cl)cccc1NC(=O)C(C)n1c(=O)cc(C)c2c(C)nn(-c3ccccc3)c21` (centres undefined)?
KB-3-1 tox: inactive; PINK1 modulator: 2%; KB-V1 MDR tox: inconclusive

Results for Cc1ccc(NS(=O)(=O)c2ccc(-c3cnc(C4CC4)o3)cc2)c(C)c1 ?
KB-3-1 tox: 2.1µM*; MCF10A rerep: 0.73µM*; PINK1 modulator: 1%; KB-V1 MDR tox: 2.6µM*; SW480 rerep: 9.2µM*

How did O=C1N/C(=N/O)S/C1=C/c1cccc([N+](=O)[O-])c1 do in these assays?
KB-3-1 tox: inactive; MCF10A rerep: -4%; PINK1 modulator: 1%; KB-V1 MDR tox: inactive; SW480 rerep: 6%

Results for O=C1C=C(O)CC(c2ccc(Cl)cc2)C1 (centres undefined) ?
KB-3-1 tox: inactive; MCF10A rerep: -1%; PINK1 modulator: 0%; KB-V1 MDR tox: inactive; SW480 rerep: 1%[9.22 µM]

How did CC(C)Cn1cc(-c2cccc3nccn23)cn1 do in these assays?
KB-3-1 tox: inactive; PINK1 modulator: -1%; KB-V1 MDR tox: inactive

How did CC(C)OCCCNC(=O)c1cccc(NC(=O)c2ccccc2)c1 do in these assays?
KB-3-1 tox: inactive; MCF10A rerep: 2%; PINK1 modulator: 5%; KB-V1 MDR tox: 16µM*; SW480 rerep: -1%

How did CCN(CC)c1cc(C)c2cc(NC(=O)c3ccc(OC)c(OC)c3)ccc2n1 do in these assays?
KB-3-1 tox: 16µM*; PINK1 modulator: -2%; KB-V1 MDR tox: inactive

Results for CCC1CCCCN1c1nc(-c2ccncc2)nc2ccccc12 (centres undefined) ?
KB-3-1 tox: inconclusive; MCF10A rerep: 23µM*; PINK1 modulator: -1%[38.3 µM]; KB-V1 MDR tox: inconclusive; SW480 rerep: inconclusive

What do the screens show for `COc1ccc(CC(N)c2csc(Nc3nncc4ccccc34)n2)cc1` (centres undefined)?
KB-3-1 tox: inactive; PINK1 modulator: -1%; KB-V1 MDR tox: inconclusive

What do the screens show for `CC(C)c1ccc(NC(=O)c2ccc3c(c2)CCCN3S(C)(=O)=O)cc1`?
KB-3-1 tox: inactive; PINK1 modulator: 7%; KB-V1 MDR tox: inconclusive

What do the screens show for `CCN1CCN(c2ncnc3c2cnn3-c2ccc(F)cc2)CC1`?
KB-3-1 tox: inactive; PINK1 modulator: 0%; KB-V1 MDR tox: inactive

How did CCCCn1c(=O)nc2n(-c3ccc(C)cc3)c3ccccc3cc-2c1=O do in these assays?
KB-3-1 tox: inactive; MCF10A rerep: 1%; PINK1 modulator: 12%; KB-V1 MDR tox: inconclusive; SW480 rerep: -5%

How did Cn1c(=O)n(C)c2cc(N3CCOCC3)c(NS(=O)(=O)c3cccc(C#N)c3)cc21 do in these assays?
KB-3-1 tox: inactive; PINK1 modulator: 3%; KB-V1 MDR tox: inactive

Results for CCCn1nc(C(=O)Nc2cccc(S(=O)(=O)N3CCOCC3)c2)c2ccccc2c1=O ?
KB-3-1 tox: inactive; PINK1 modulator: 3%; KB-V1 MDR tox: inactive

What do the screens show for `Cc1nc([N+](=O)[O-])c(Sc2nc3ccc([N+](=O)[O-])cc3[nH]2)n1Cc1ccccc1`?
KB-3-1 tox: inactive; MCF10A rerep: 18µM*; PINK1 modulator: -5%; KB-V1 MDR tox: inactive; SW480 rerep: inconclusive

Results for COc1cc2c(cc1OC)C(c1cc(Br)ccc1F)N(C(=O)CCl)CC2 (centres undefined) ?
KB-3-1 tox: inconclusive; MCF10A rerep: 3.3µM*; PINK1 modulator: -1%; KB-V1 MDR tox: inactive; SW480 rerep: 14%

How did COc1ccccc1NCC(=O)N/N=C(\C)c1cccs1 do in these assays?
KB-3-1 tox: inactive; MCF10A rerep: 0%; PINK1 modulator: 0%; KB-V1 MDR tox: inactive; SW480 rerep: -24%

Results for COc1ccc(C(=O)NCc2ncccc2C)cc1OC1CCN(C(C)=O)CC1 ?
KB-3-1 tox: inactive; MCF10A rerep: 0%; PINK1 modulator: -2%; KB-V1 MDR tox: inactive; SW480 rerep: -7%

What do the screens show for `Cc1ccc(S(=O)(=O)Cc2sc3ccccc3[n+]2C)cc1`?
KB-3-1 tox: inactive; MCF10A rerep: 24%; PINK1 modulator: -2%[38.3 µM]; KB-V1 MDR tox: 21µM*; SW480 rerep: -3%

Results for COc1ccc2ccc3c(c2c1)N=C[C@]1(O3)N(C)c2ccccc2C1(C)C ?
KB-3-1 tox: inactive; MCF10A rerep: 18µM*; PINK1 modulator: 5%; KB-V1 MDR tox: inconclusive; SW480 rerep: 15µM*

Results for CCN1/C(=C/c2ccc3cc(C)ccc3[n+]2CC)Sc2ccc3sccc3c21 ?
KB-3-1 tox: 2.6µM*; MCF10A rerep: 6%; PINK1 modulator: inconclusive; KB-V1 MDR tox: inactive; SW480 rerep: 26%

Results for CCOc1ccc(NC(=O)c2nnn(-c3ccc(F)c(Cl)c3)c2C)cc1 ?
KB-3-1 tox: inactive; PINK1 modulator: -1%; KB-V1 MDR tox: inactive

Results for COc1ccc(-c2cc3c(nn2)-c2ccccc2C3=O)cc1 ?
KB-3-1 tox: inconclusive; MCF10A rerep: -25%; PINK1 modulator: 0%; KB-V1 MDR tox: 7.3µM*; SW480 rerep: 12%

How did O=C(NCCOc1ccccc1F)c1cccc(S(=O)(=O)N2CCN(c3ccccc3)CC2)c1 do in these assays?
KB-3-1 tox: inactive; MCF10A rerep: 0%; PINK1 modulator: 2%; KB-V1 MDR tox: 13µM*; SW480 rerep: inconclusive

Results for Cc1cccc(N=C2NC(=O)/C(=C/c3cccn3C)S2)c1 ?
KB-3-1 tox: inconclusive; MCF10A rerep: inconclusive; PINK1 modulator: 9%; KB-V1 MDR tox: 5.8µM*; SW480 rerep: inconclusive

What do the screens show for `N=c1c(-c2nc3ccccc3[nH]2)cc(C(=O)c2cccs2)nn1-c1ccccc1`?
KB-3-1 tox: inactive; MCF10A rerep: 12%; PINK1 modulator: -1%; KB-V1 MDR tox: inconclusive; SW480 rerep: -4%

Results for CC1(C(=O)NS(=O)(=O)c2cccc(C#N)c2)CCN1C(=O)c1cccc2ccccc12 (centres undefined) ?
KB-3-1 tox: inactive; PINK1 modulator: 2%; KB-V1 MDR tox: inconclusive

Compound activity: PubChem BioAssay, National Center for Advancing Translational Sciences (NCATS)
